# Compound activity: PubChem, National Center for Advancing Translational Sciences (NCATS)
# aSyn yeast inh – qHTS of alpha-syn Inhibitors. Yeast expressing alpha-synuclein, growth rescue, BacTiter-Glo, 24 h. Potency, µM (doses to about 46.1 µM), most hits filed as activators. actives 0.14% (n = 370,000); also: nearly all actives have a fitted effect of over 65% in size
#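 Rescue of yeast growth: cells expressing toxic alpha-synuclein, induced in galactose at OD600 0.02, incubated with compound 24 h at 30 C. ATP luminescence quantified growth; inhibitors of toxicity appear as activators.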
# Mm-Cpn inhibitor – Inhibitors of TCP-1 ring complex (TRiC) of Methanococcus maripaludis (MmCpn): qHTS. Chaperonin Mm-Cpn (Methanococcus maripaludis). purified Mm-Cpn ATPase, ADP Transcreener TR-FRET. Potency, µM (titrated, usually from 76.9 µM), hits mostly inhibitors. actives 0.031% (n = 330,000). AID 504842, 2011; also: nearly all actives have a fitted effect of over 80% in size
#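 ATP (10 uM final) was added to archaeal chaperonin (25 nM final) after 10 min exposure to test compound at 37°C; after 30 min further incubation, ADP was detected by competitive TR-FRET.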
# Abeta yeast res – qHTS for compounds that reverse cellular toxicity of Amyloid beta (A-beta) peptide in yeast: Primary Screen; Potency, µM (top dose mostly 46.1 µM), usual class: activators; AID 1347071, 2019; yeast expressing A-beta42, growth rescue, OD600, 48 h; response scale: 0% DMSO, 100% iron-clioquinol control; actives 0.063% (n = 410,000); also: nearly all actives have a fitted effect of over 55% in size
#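 Yeast growth medium received pinned compounds, then yeast cells expressing toxic A-beta were added; plates incubated at 30 C for 48 hr. Growth read as absorbance at 600 nm, normalized to DMSO and equimolar FeCl3 plus clioquinol controls.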
# TDP-43 yeast inh – qHTS of TDP-43 Inhibitors; TDP-43 expressing yeast growth rescue, BacTiter-Glo, 24 h; Potency, µM (highest dose often 46.1 µM), hits mostly activators; actives 1.8% (n = 410,000); AID 652104, 2013; also: nearly all actives have a fitted effect of over 50% in size
#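 Growth rescue of TDP-43-toxic yeast measured as ATP luminescence (BacTiter-Glo). Cells grown to mid-log in raffinose, induced in galactose at OD600=0.02, exposed to compound 24 hr at 30 deg C.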
# FUS suppressor – qHTS for Suppressors of FUS Proteinopathy: Primary screen using FUS-linked yeast assay. AID 1347120, 2019. S. cerevisiae FUS-expressing, growth rescue, OD600, 24 h. Potency, µM (doses to about 76.6 µM), hits mostly activators. actives 0.24% (n = 390,000); also: nearly all actives have a fitted effect of over 55% in size
#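 Toxicity suppression screen in FUS-yeast. Cells induced with 2% galactose, starting OD 0.005, treated 24hr at 30C with compounds at multiple final concentrations; growth by OD600.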
# CCT chaperon mod – High-Throughput Screening for Modulators of Cytosolic Chaperonin Activity | purified chaperonin ATPase assay, HTRF ADP detection, 30 min | activity change, % (test concentration not listed), hits read low | actives 0.3% (n = 360,000); in the data active = activity change below about -30%
#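 Enzyme 40 or 20 nM (batch-dependent) in Tris pH 7.4/KCl/MgCl2/DTT; cpd 76 uM single point; ATP 10 uM; 30 min 37 °C; Transcreener ADP HTRF detection, 30 min RT; ratio 665/615.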
# Numbers stand for hits; . = inactive; ? = inconclusive; / = not tested or not shown; ! = not active in a repeat; [ ] = remark or other dose. Compounds with a hit are over-represented: about 2.3% of the library has one in this group of screens. Unless noted, calls follow the shape of the dose curve; as a rule, active = well fitted curve in the direction sought with a large enough effect; inconclusive = small, poorly fitted or top-dose-only effect, or another doubt; inactive = no such curve, though single readings can be large; an effect the other way counts as inactive or inconclusive.
SMILES,aSyn yeast inh,Mm-Cpn inhibitor,Abeta yeast res,TDP-43 yeast inh,FUS suppressor,CCT chaperon mod
COC1=C(OC)C(=O)c2ccccc2C1=O,.,/,/,/,/,/
O=C1c2ccccc2NC(c2cc(Br)c3c(c2)OCO3)N1Cc1ccco1 (configuration not stated),.,/,/,/,/,/
CCSc1nc(N)nc(-c2cccs2)c1C#N,.,.,.,22.4µM,.,.
O/N=C(\c1ccc(Cl)cc1)c1ncc(C(F)(F)F)cc1Cl,.,.,.,13µM,.,.
Cc1ccc(Nc2ncnc(Cl)c2N)cc1,.,/,.,35.5µM,.,.
CCOc1ccccc1C(=O)Nc1cccc2ccccc12,.,.,.,?,.,.
COc1cccc(Cn2cc(COC(=O)N(C)Cc3ccccc3)nn2)c1,/,/,/,/,.,/
O=[N+]([O-])c1ccc(NN=Cc2ccccc2O)nc1,.,/,.,22µM,.,.
CCN(CC)C(=O)O[C@H]1CC[C@@]23CCCN2C(=O)CCC[C@H]3[C@H]1C,/,/,/,/,.,/
Cc1cccc(C(=O)NC(=S)NNC(=O)Cc2ccccc2)c1,.,.,.,.,?,.
Nc1ccc2nc(CN3CCOCC3)[nH]c2c1,.,.,.,.,.,-36.1
CCOC(=O)c1ccc2c(c1)N(Cc1cccc(C(F)(F)F)c1)C(=O)c1ccccc1S2(=O)=O,/,/,.,?,.,/
N#Cc1sc(NCc2cccc(Cl)c2)nc1Cl,.,.,.,14.1µM,.,.
COc1ccc(C(=O)CC2(O)C(=O)N(Cc3cccc(C(F)(F)F)c3)c3ccccc32)cc1 (configuration not stated),?,/,.,22µM,?,/
Cc1ccc(C)c(S(=O)(=O)N2CCC3(CC2)OCCO3)c1,.,.,.,.,.,.
Cc1[nH]c2ccc(C(=O)NC3CCC(C)CC3)cc2c1C (configuration not stated),.,.,.,.,.,-62
COc1ccc(OCc2nc3ccccc3n2C(C)c2ccccc2)cc1 (configuration not stated),/,/,?,13µM,.,/
CC1CN(c2nc(N(C)c3ccccc3)nc(N)c2[N+](=O)[O-])CC(C)O1 (configuration not stated),.,.,.,.,.,.
Cc1ccc(-c2nn(-c3ccccc3)cc2CSC(=N)N)cc1,.,.,.,.,/,-59.5
CCOC(=O)c1cc(S(=O)(=O)N2CCN(c3ccccc3F)CC2)[nH]n1,/,/,.,?,.,/
Cc1ccc(N2C(=O)[C@@H]3CSC(c4ccc(Cl)cc4)N3C2=O)cc1 (some centres not stated),/,/,.,25.1µM,.,/
O=C(NCc1ccccc1)N1CCN(Cc2nc3ccccc3c(=O)[nH]2)CC1,/,/,/,/,.,/
NC1=NC(c2cccc(Cl)c2)n2c(nc3ccccc32)N1 (configuration not stated),/,/,.,.,.,/
CCOC(=O)Nc1cccc(OCC(=O)Nc2ccccc2OC)c1,.,.,.,16µM,.,.
CC(C)(C)NC(=O)[C@@H](c1cccnc1)N(C(=O)c1ccco1)c1ccc(C(C)(C)C)cc1,/,/,/,/,.,/
SMILES,aSyn yeast inh,Mm-Cpn inhibitor,Abeta yeast res,TDP-43 yeast inh,FUS suppressor,CCT chaperon mod
O=C1COc2ccccc2N1Cc1ccc(Cl)cc1,.,.,.,20µM,.,.
Cc1ccc(C(=O)n2nc(-c3ccccc3)nc2NCc2ccco2)cc1,.,.,.,.,.,-60
Nc1c(C(=O)Nc2ccccc2Br)sc2nc(-c3cccs3)ccc12,/,/,.,.,.,/
c1ccc(C[n+]2c(-c3ccccc3)csc2Nc2ccccc2)cc1,.,.,.,.,/,.
COc1ccc(C(=O)Nc2cccc(OC(=O)c3ccco3)c2)cc1,.,.,.,17.8µM,.,.
Cc1cccc(C(c2sc3nc(-c4ccco4)nn3c2O)N2CCN(c3ccccc3)CC2)c1 (configuration not stated),/,/,.,?,.,/
O=C(/C=C/c1ccccc1)c1ccc2c(c1)OCO2,.,.,.,?,.,.
O=C(CSC1=NNC(c2ccccn2)S1)Nc1cccc(Cl)c1 (configuration not stated),8.91µM,.,15.8µM,?,.,.
CC(=O)Nc1nnc(-c2ccc3c(c2)CCCC3)o1,.,.,.,32µM,.,.
COc1ccc(/C=C2\CC3(OC(=O)c4cccc(F)c4)CCCN2C3)cc1 (configuration not stated),/,/,/,/,.,/
CCOC(=O)c1ccc(NC(=O)Cn2ncc(Cl)c(Cl)c2=O)cc1,.,.,.,.[0.397 µM],.,.
C=C1CCC2C(C)(CO)C(O)CCC2(C)C1C/C=C1\C(=O)OCC1O (configuration not stated),.,/,/,/,/,/
O=C(NCCc1csc(-c2ccccc2)n1)c1ccc(Br)o1,.,.,.,22.4µM,.,.
Cc1ccccc1C(=O)Oc1ccc2ccc(O)cc2c1,.,.,.,18µM,.,.
O=C(C(=O)N1CCC(c2ccccc2)CC1)c1cccc([N+](=O)[O-])c1,?,/,.,?,.,/
Cc1nc(CNS(=O)(=O)c2ccc3ccccc3c2)cs1,.,.,.,14µM,.,.
C#CCN1CCc2onc(-c3ccc(Br)cc3)c2C1=O,.,/,.,35µM,.,/
C(=N\NC1=Nc2cccc3cccc1c23)/c1ccccn1,.,.,?,20µM,.,.
CCOC(=O)N/N=C/c1cn(CCCOc2ccccc2)c2ccccc12,.,.,.,11µM,.,.
Cc1coc2cc3oc(=O)c(CCC(=O)N4CCCCC4)c(C)c3cc12,/,/,.,22.4µM,.,/
CSc1ccc(CCNC(=O)c2nn(C)c3c2CS(=O)(=O)c2ccccc2-3)cc1,.,.,.,25.1µM,.,.
Cc1ccc(OCC(=O)Nc2cc(Cl)ccc2-n2cncn2)c(C)c1,.,/,.,13µM,.,.
Oc1ccc(Br)cc1-c1ccn[nH]1,.,.,.,13µM,/,.
O=Cc1c(NCCc2ccc(F)cc2)c2ccccc2[nH]c1=O,.,.,.,?,.,.
Cc1ccc(-c2cc(C(=O)N/N=C/c3cccnc3)c3ccccc3n2)cc1C,.,/,.,22.4µM,?,.
O=C(CN1C(=O)C2C3C=CC(C3)C2C1=O)NCCc1ccccc1 (configuration not stated),.,?,.,.,.,-51
O=C(Nc1ccc(Cl)cc1)c1sccc1-n1cccc1,.,.,.,?,.,.
